Data from PMC5540273 (PLoS ONE, 2017).

Assays:
Settings in all cases: concentration: 1 μM,replicates: in singlicate; n = 1
MAPKAPK5 = tested on: MAPKAPK5
MARK1 = tested on: MARK1
MARK2 = tested on: MARK2
MARK3 = tested on: MARK3
MARK4 = tested on: MARK4
MAST1 = tested on: MAST1
MEK1 = tested on: T1, MEK1
T1 construct: gene MAP2K1

MEK2 = tested on: T2, MEK2
T2 construct: gene MAP2K2

MEK3 = tested on: T3, MEK3
T3 construct: gene MAP2K3

MEK4 = tested on: T4, MEK4
T4 construct: gene MAP2K4

MEK5 = tested on: T5, MEK5
T5 construct: gene MAP2K5

MEK6 = tested on: T6, MEK6
T6 construct: gene MAP2K6

MELK = tested on: MELK
MERTK = tested on: MERTK
MET = tested on: MET
MINK = tested on: T7, MINK
T7 construct: gene MINK1

MKK7 = tested on: MKK7
MKNK1 = tested on: MKNK1
MKNK2 = tested on: MKNK2
MLCK = tested on: T8, MLCK
T8 construct: gene MYLK3
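Note: KINOMEscan kinase panel screen.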

| Compound | %Inh (MAPKAPK5) [%] | %Inh (MARK1) [%] | %Inh (MARK2) [%] | %Inh (MARK3) [%] | %Inh (MARK4) [%] | %Inh (MAST1) [%] | %Inh (MEK1) [%] | %Inh (MEK2) [%] | %Inh (MEK3) [%] | %Inh (MEK4) [%] | %Inh (MEK5) [%] | %Inh (MEK6) [%] | %Inh (MELK) [%] | %Inh (MERTK) [%] | %Inh (MET) [%] | %Inh (MINK) [%] | %Inh (MKK7) [%] | %Inh (MKNK1) [%] | %Inh (MKNK2) [%] | %Inh (MLCK) [%] |
| --- | --- | --- | --- | --- | --- | --- | --- | --- | --- | --- | --- | --- | --- | --- | --- | --- | --- | --- | --- | --- |
| CCN1CCN(CCCC(=O)Nc2n[nH]c3nc(-c4ccc(O)cc4)c(Br)cc23)CC1 [SB-731579] | 0 | 35 | 20 | 0 | 14 | 65 | 0 | 0 | 15 | 0 | 42 | 0 | 0 | 2 | 0 | 0 | 0 | 46 | 46 | 39 |
| CCOC(=O)N1CCC(n2cnc(-c3ccc(F)cc3)c2-c2ccnc(N)n2)CC1 [SB-219952] | 13 | 15 | 17 | 0 | 28 | 2 | 3 | 27 | 45 | 18 | 29 | 1 | 0 | 21 | 16 | 54 | 11 | 19 | 49 | 0 |
| CN(c1cccc(CNc2nc(Nc3ccc4c(c3)CC(=O)N4)ncc2C(F)(F)F)c1)S(C)(=O)=O | 0 | 47 | 39 | 66 | 56 | 0 | 0 | 43 | 62 | 35 | 0 | 0 | 84 | 80 | 93.9 | 76 | 0 | 0 | 28 | 1 |
| Cn1cc(-c2cccc3c(N)c(C(N)=O)nnc23)cn1 | 0 | 0 | 27 | 0 | 18 | 17 | 5 | 21 | 60 | 19 | 41 | 0 | 16 | 0 | 3 | 29 | 13 | 5 | 29 | 0 |
| COc1cc2ncn(-c3cc(OCC4CCCCC4)c(C(N)=O)s3)c2cc1OC [GSK204559] | 0 | 14 | 1 | 0 | 26 | 0 | 0 | 0 | 9 | 13 | 99.6 | 0 | 13 | 33 | 17 | 31 | 0 | 33 | 10 | 3 |
| Cl.Nc1n[nH]c2cc(-c3ccccn3)ccc12 [GSK2189892] | 0 | 0 | 0 | 10 | 0 | 0 | 2 | 0 | 0 | 5 | 45 | 0 | 2 | 0 | 0 | 0 | 0 | 0 | 32 | 0 |
| CCn1c(-c2nonc2N)nc2cncc(Br)c21 [SB-738004] | 0 | 0 | 21 | 0 | 6 | 53 | 22 | 29 | 49 | 0 | 74 | 10 | 35 | 0 | 0 | 29 | 22 | 10 | 81 | 28 |
| CN(c1ccccc1CNc1nc(Nc2ccc3c(c2)CC(=O)N3)ncc1C(F)(F)F)S(C)(=O)=O | 0 | 53 | 37 | 80 | 67 | 0 | 1 | 0 | 93.1 | 84 | 17 | 93.9 | 94.3 | 97.3 | 86 | 48 | 0 | 0 | 0 | 43 |
